In the supplement of paper PMC11417369:
The full ranking holds about 25,000 sequences; the median of “ln(normalized median fluorescence intensity)” is about 9.3, and the highest 2% start at about 10. This excerpt belongs to a sample that is enriched for the highest values.

What follows are sequences tested on PF3D7_0420300 AP2 domain 1 (GST-tagged) (assay: gcPBM binding intensity (ln(normalized median fluorescence intensity)); higher = stronger DNA binding).
In short: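 An Agilent 4 × 180k array carrying primer-extended double-stranded 36-bp intergenic genomic probes and negative controls received GST-tagged P. falciparum DNA-binding domains expressed in E. coli, about 25 μg on average, for 1 h. The binding buffer contained 1× PBS, 1% milk, 0.2 mg/ml BSA, 0.5% salmon testes DNA and 0.03% Triton X-100. Binding intensity is the top Masliner-normalised natural-log median intensity across replicate spots of either probe orientation, read after Alexa488 anti-GST antibody staining and a 488 nm scan.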

Point of comparison: “CCATTTTTTTTATACGCACACGTCATACTTTTAAAA [CACACA_site4988]”, “gcPBM binding intensity (ln)” value 9.46. Against it:
- TATTTGGGTATTTTTACACACATTAAAATATATATA [CACACA_site5800] — lower, 9.33
- ATATATATTTTATACGCATGTAATTATTATGTGGTC [TGCATGCA_site45] — lower, 9.29
- TAATAGTTATAAAATACACACCAGGCATGATAAATG [CACACA_site4335] — higher, 9.5
- TATATATATATAGGTTGTACATTTTGATGTTTACGT [XGTACX_site5503] — lower, 9.42
- TATACATACATACATACACACACACCGATATATACA [CACACA_site8184] — higher, 10.2
- CAAAAAAAATTATACACACACACACCGATATATATA [CACACA_site4719] — higher, 10.2
- AAAAAAAAAAAAAATACACACACACCGATATATATA [CACACA_site8142] — higher, 10.1
- TATACATACATACATACACACACACCGATATATATA [CACACA_site7896] — higher, 10.1
- TATATACATATATACACACACATATATATATATATA [CACACA_site2805] — higher, 9.6
- CAAAATAATATATATACACACACACCGATATATATA [CACACA_site8082] — higher, 10.2
- AAAAAAAATTCGTGTGTGCGCATATATAATATATAA — higher, 9.6
- AGATACTTTCCTCAAACACACAAAACTATACAACAA [CACACA_site1474] — lower, 9.45
- AAAAAAATAATCATCACACACGGAGAATGTCCAATA [CACACA_site5305] — higher, 9.6
- AAAAAAAAAACATACACACACACAAATATTTATATA [CACACA_site437] — higher, 10.1
- GAAATAGAGAGACACACACACATATATTTATGTATT [CACACA_site7794] — higher, 9.93
- AAAAAAAAATATATAAACACACATATTTATATACAC [GTGCAC_negctrl_site545] — higher, 9.61
- GAAATAGAGAAACACACACACATATATTTATGTATT [CACACA_site3967] — higher, 9.99
- AAGAAATATTTATACACACACACAAACATATATATA [CACACA_site1912] — higher, 10.2
- CATAAATACAAATATACACACATATTTATATTTATA [CACACA_site7277] — higher, 9.54
- CAGAAATAGAGATACACACACACATATATTTATGTA [CACACA_site3968] — higher, 10.2
- AAGAAATATTTATACACACACACAAACATATAAATA [CACACA_site6981] — higher, 10.2
- CACAAAAAGAAACACACACACATATATATTTATTAT [CACACA_site3646] — higher, 10.1
- AAAAAAAAAAAAAAAAAAAAATTTCAATTATATTGA [GTGCAC_negctrl_site642] — lower, 8.91
- ATTTATATTTGTATTTGTACTTATATTTATATTTAT [XGTACX_site1540] — higher, 9.64
- TGTGTAAGATCTTGGATGATGATAAGAATCTACTAG [CACACA_negctrl_site1167] — lower, 9.11
- TATATAAACACGTACACACACATATAGGTATTTATA [CACACA_site7615] — higher, 9.97
- TCTTAAAAAATAGGGACACGTAAATATAATATATAA [CACACA_negctrl_site554] — lower, 9.4
- TTATACTGTTTCAGAAAAATAAAGAATGAAAGTATT [XGTACX_negctrl_site230] — lower, 9.23
- TGTAGAAATGGGTGCACACACATATAAAATCTATAT [CACACA_site7224] — higher, 9.66
- TTTCAAAATGTGTAAAATAAAAATAATATCATTACA [TGCATGCA_negctrl_site521] — lower, 9.08
- ATTTTCTTTTCCATAGTGCAATATAATTATCCATCA [GTGCAC_site9547] — lower, 9.29
- TGTGTCAAGTTTAATAAACGCATATAATATATATGA [CACACA_negctrl_site607] — lower, 8.93
- AATTTTTTTTTTTTTTTTTTTTATATATGTGTGTGT [XGTACX_negctrl_site129] — higher, 9.74
- TTTTTTATATATGTGTGTGTGTGTGTGTCAAGTTTA [GTGCAC_negctrl_site460] — higher, 10.3
- TATATAAATATTCGTAGTACAATACAATTATAAGTA [XGTACX_site3068] — lower, 9.15
- AACTAATAAAAAAAAAAAACATTAAACAGGACAAAT [XGTACX_negctrl_site287] — higher, 9.78
- AAAATATATACACAAACATGCATATAATAAATAAAT [TGCATGCA_site711] — higher, 9.48
- CATATAAAAATATGCACACACAGGAATACAAACATA [CACACA_site684] — higher, 10.2
- AAAATATAATATAATGCACACATAAAACAAAAAAAA [CACACA_site8989] — higher, 9.74
- AAAATATAATATAATGCACACATAAACAAAAAAAAA [CACACA_site8161] — higher, 9.78
- AACATATAAAAATATGCACACACAGGAATACAAACA [CACACA_site8127] — higher, 10.3
- AATATAATATAATGCACACATAAACAAAAAAAAAAT [CACACA_site1304] — higher, 9.89
- TATATATATATGTGTAGTACAACAAATATGAAAAAT [XGTACX_site4059] — higher, 9.54
- AAGAATATTTTTTTCTGTACATATAATTTATATACG [XGTACX_site5801] — lower, 9.13
- TATTAATACAGACACACACACACACTAATTAAAATA [CACACA_site7967] — higher, 10.1
- ATTTATATATATCATACACACTAATATGTATATTAT [CACACA_site5816] — lower, 9.42
- GGGAAATATTGAAACACACACGAACGCACGTATTTC [CACACA_site6258] — higher, 9.54
- ATTTATTTATCAAATATTATCTTAAAAAAAAAAGAA [CACACA_negctrl_site1345] — lower, 8.79
- ACAAATGGAACTCCTACAAAAAATTTCCATAATATT [XGTACX_negctrl_site132] — lower, 9.16
- TATTAATTCATTTTTTTTTTTTTTTTTTTTTTTTTT [CACACA_negctrl_site1215] — lower, 9.13
- ATTAATAAATAAATGACACACACACCCACAAAAAAA [CACACA_site8839] — higher, 9.97
- ATAATCCTGAAACACACACACACACCCATAAATAAA [CACACA_site481] — higher, 10.1
- TTTATTAATAAACACACACACACACCCAAAATAAAA [CACACA_site7966] — higher, 10.2
- CAAAAAATGAAACACACACACACACCCATAAATAAA [CACACA_site1231] — higher, 10.1
- TTTATTAAGAAACACACACACACACCCAAAATAAAA [CACACA_site242] — higher, 10
- TAATAAATAAATGACACACACACACCCAAAAAAAAA [CACACA_site2623] — higher, 10.2
- CCCGAACAAACAAATAAACACACAAAAAAAAATATA [CACACA_site8540] — higher, 9.63
- TATTTATTAAAACACACACACACACCCACAAAATAA [CACACA_site241] — higher, 10.1
- GAATAATCCAAACACACACACACACCCGAATAAATA [CACACA_site482] — higher, 10.2
